From PubChem BioAssay (Tox21)
Several values for one entry are separate records, joined by “and”; a condition that tells them apart may be missing. Equal entries are not always repeated. Inconclusive results are not listed. The source holds several records for some structures; these can differ, active in one and inactive in another. Activity calls are given as the source filed them. Unless noted, calls come from the whole dose curve.

Key:
[1] = Nuclear factor erythroid 2-related factor 2/antioxidant responsive element (Nrf2/ARE) small molecule agonists: qHTS cell viability counter screen in human keratinocytes (AID 1919968; active = well fitted curve in the direction sought with a large enough effect in the repeat runs; an effect the other way counts as inactive or inconclusive; note: nearly all actives have a fitted effect of over 55% in size)
Summary of the method: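 Measured as CellTiter-Fluor fluorescence, this readout tracks cytotoxicity in the same wells as the ARE-luciferase screen. HaCaT reporter cells (1,500/well) received compounds after a 5 h pre-incubation and were exposed for 23 h.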

[2] = biological target: Gonadotropin-releasing hormone receptor (Homo sapiens) (UniProt P30968); experiment: Human gonadotropin-releasing hormone receptor (GnRHR) small molecule agonists, calcium flux assay in GnRHR-HEK293 cells (AID 1920063); note: nearly all actives have a fitted effect of over 35% in size
Sequence of Gonadotropin-releasing hormone receptor (Homo sapiens) (P30968 whole entry, looked up): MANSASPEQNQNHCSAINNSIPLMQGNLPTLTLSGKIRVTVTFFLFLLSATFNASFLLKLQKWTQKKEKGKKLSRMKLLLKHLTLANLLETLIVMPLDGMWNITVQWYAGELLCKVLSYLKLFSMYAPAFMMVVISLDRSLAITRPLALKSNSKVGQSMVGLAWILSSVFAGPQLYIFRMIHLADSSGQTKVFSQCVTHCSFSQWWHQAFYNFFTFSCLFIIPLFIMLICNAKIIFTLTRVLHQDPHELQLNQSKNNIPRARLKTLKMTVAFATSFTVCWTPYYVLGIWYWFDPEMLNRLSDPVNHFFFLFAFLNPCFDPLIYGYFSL
Summary of the method: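 Fluorescence kinetics (480 nm excitation, 540 nm emission; 3 min, 1 s steps) report calcium mobilisation in human GnRHR-HEK293 cells in agonist mode. Dye incubation: 1 h, 37 C.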

[3] = G protein-coupled receptor (GPCR) small molecule agonists, calcium flux assay: HEK293 wild type cell line counter screen (AID 1920065)
Summary of the method: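 Readout: fluorescence at 480 nm excitation/540 nm emission, sampled at 1 s intervals for 3 min. Cells had been cultured 18 h, then dye-loaded 1 h at 37 C before compound or ATP addition.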

[4] = p53 small molecule agonists, cell-based qHTS assay with rat liver microsomes: qHTS cell viability counter screen (AID 1963580); note: nearly all actives have a fitted effect of over 45% in size; note: potency is the fitted concentration of half-maximal effect
Summary of the method: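 In HCT-116 cells carrying a p53 response element-bla reporter, compounds were metabolically activated in situ by rat liver microsomes with NADPH over 16 h. Cell ATP content then served as the cytotoxicity measure.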

[5] = p53 small molecule agonists, cell-based qHTS assay: qHTS cell viability counter screen (AID 1963581); note: nearly all actives have a fitted effect of over 45% in size; note: potency is the fitted concentration of half-maximal effect
Summary of the method: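 In the same plates used for the p53 bla reporter, HCT-116 cells given compounds for 16 h at 37 C received CellTiter-Glo; luminescence was recorded 30 min later at room temperature.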

[6] = biological target: 5-hydroxytryptamine receptor 2A (Homo sapiens) (UniProt P28223); experiment: 5-hydroxytryptamine receptor 2A (HTR2A) small molecule agonists, cell-based qHTS assay (AID 1963587); note: nearly all actives have a fitted effect of over 30% in size
Sequence of 5-hydroxytryptamine receptor 2A (Homo sapiens) (P28223 whole entry, looked up): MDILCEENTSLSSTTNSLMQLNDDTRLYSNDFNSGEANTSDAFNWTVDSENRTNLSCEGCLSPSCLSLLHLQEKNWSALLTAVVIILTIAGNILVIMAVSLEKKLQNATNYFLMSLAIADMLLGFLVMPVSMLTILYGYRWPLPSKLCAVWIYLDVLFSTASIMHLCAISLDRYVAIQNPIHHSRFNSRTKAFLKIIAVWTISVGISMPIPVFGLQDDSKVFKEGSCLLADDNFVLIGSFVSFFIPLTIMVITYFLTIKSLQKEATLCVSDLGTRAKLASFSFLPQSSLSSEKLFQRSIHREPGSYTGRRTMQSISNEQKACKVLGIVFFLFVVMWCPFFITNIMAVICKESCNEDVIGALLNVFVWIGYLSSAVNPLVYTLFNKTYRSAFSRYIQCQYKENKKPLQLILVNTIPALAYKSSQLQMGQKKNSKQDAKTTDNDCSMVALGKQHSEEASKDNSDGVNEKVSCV
Summary of the method: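 HTR2A-CHO cells, plated 18 h at 37 C/5% CO2, dye-loaded 1 h at 37 C; compounds in DMSO added by pin tool (agonist mode). Intracellular calcium flux read as kinetic fluorescence on FDSS over 2 min at 1 s intervals.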

[7] = biological target: Muscarinic acetylcholine receptor M1 (Homo sapiens) (UniProt P11229); experiment: Cholinergic receptor muscarinic 1 (CHRM1) small molecule antagonists, cell-based qHTS assay (AID 1963588); note: nearly all actives have a fitted effect of over 40% in size; note: potency is the fitted concentration of half-maximal effect
Sequence of Muscarinic acetylcholine receptor M1 (Homo sapiens) (P11229 whole entry, looked up): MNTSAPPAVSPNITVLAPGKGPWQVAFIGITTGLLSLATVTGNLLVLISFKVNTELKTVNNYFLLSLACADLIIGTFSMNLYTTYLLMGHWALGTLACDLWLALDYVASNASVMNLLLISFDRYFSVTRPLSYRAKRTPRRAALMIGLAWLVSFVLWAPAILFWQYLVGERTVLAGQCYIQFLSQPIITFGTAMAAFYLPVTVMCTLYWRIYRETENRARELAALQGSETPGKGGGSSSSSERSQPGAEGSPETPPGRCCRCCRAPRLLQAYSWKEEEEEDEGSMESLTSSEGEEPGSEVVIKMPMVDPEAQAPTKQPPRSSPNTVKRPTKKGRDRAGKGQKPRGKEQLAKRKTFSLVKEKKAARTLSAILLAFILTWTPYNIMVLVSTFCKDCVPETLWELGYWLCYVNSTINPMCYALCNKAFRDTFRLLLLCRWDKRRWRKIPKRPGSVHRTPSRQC
Summary of the method: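 CHRM1-CHO calcium-flux assay, antagonist mode. Cells were seeded 18 h, dye-loaded 1 h at 37 C and given compound for 5 min at RT, then acetylcholine was added at 50nM. FDSS fluorescence was read 3 min; 15 concentrations, three runs.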

[8] = biological target: Muscarinic acetylcholine receptor M1 (Homo sapiens) (UniProt P11229); experiment: Cholinergic receptor muscarinic 1 (CHRM1) small molecule agonists, cell-based qHTS assay (AID 1963589); note: nearly all actives have a fitted effect of over 35% in size
Summary of the method: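 Each compound was tested at 15 concentrations across three independent runs on dye-loaded CHO cells stably expressing human CHRM1, reading intracellular calcium fluorescence kinetically at 1 sec intervals.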

[9] = cAMP Responsive Elements (CRE) small molecule agonists, cell-based qHTS assay (AID 1963590)
Summary of the method: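 Cell line: CRE-bla HEK 293T; medium DMEM/10% dialyzed FBS/0.1 mM NEAA/1 mM pyruvate/25 mM HEPES; 3 h compound exposure; beta-lactamase FRET readout after 2 h substrate loading at RT.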

[10] = cAMP Responsive Elements (CRE) small molecule antagonists, cell-based qHTS assay (AID 1963591; active = well fitted inhibition curve with a large enough effect in the signal ratio in the repeat runs, not every such curve was filed as active; the % refers to the signal ratio)
Summary of the method: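 Inhibition of NKH477-driven (0.25 uM final) CRE-beta-lactamase signal in HEK293T cells, 3 h compound exposure at 37 °C, detected by FRET substrate fluorescence.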

[11] = biological target: Beta-2 adrenergic receptor (Homo sapiens) (UniProt P07550); experiment: Adrenergic beta2 receptor (ADRB2) small molecule antagonists, cell-based qHTS assay (AID 1963592); note: series mostly up to about 92 µM; nearly all actives have a fitted effect of over 50% in size
Sequence of Beta-2 adrenergic receptor (Homo sapiens) (P07550 whole entry, looked up): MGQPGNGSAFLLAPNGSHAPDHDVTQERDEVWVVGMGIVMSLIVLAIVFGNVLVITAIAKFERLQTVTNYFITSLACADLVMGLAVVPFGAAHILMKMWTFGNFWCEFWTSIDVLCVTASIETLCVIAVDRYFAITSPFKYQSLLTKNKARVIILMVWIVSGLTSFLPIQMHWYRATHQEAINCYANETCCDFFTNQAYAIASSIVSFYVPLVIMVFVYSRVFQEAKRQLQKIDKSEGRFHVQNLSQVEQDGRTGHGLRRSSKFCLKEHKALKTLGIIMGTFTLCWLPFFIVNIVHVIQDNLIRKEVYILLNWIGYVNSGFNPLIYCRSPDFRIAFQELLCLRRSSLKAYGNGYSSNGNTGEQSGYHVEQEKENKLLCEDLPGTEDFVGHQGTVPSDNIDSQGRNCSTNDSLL
Summary of the method: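 Cells (CHO, stable ADRB2 overexpression) incubated 18-20hr at 37C; compounds added from DMSO; agonist mix (1nM isoproterenol, 100uM IBMX, 25uM Ro-20-1724) added; 0.5hr RT; d2-cAMP and anti-cAMP-cryptate added; 1hr RT; 665/615 nm read.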

[12] = biological target: D(2) dopamine receptor (Homo sapiens) (UniProt P14416); experiment: Dopamine D2 receptor (DRD2) small molecule agonists, cell-based qHTS assay (AID 1963594); note: nearly all actives have a fitted effect of over 35% in size
Sequence of D(2) dopamine receptor (Homo sapiens) (P14416 whole entry, looked up): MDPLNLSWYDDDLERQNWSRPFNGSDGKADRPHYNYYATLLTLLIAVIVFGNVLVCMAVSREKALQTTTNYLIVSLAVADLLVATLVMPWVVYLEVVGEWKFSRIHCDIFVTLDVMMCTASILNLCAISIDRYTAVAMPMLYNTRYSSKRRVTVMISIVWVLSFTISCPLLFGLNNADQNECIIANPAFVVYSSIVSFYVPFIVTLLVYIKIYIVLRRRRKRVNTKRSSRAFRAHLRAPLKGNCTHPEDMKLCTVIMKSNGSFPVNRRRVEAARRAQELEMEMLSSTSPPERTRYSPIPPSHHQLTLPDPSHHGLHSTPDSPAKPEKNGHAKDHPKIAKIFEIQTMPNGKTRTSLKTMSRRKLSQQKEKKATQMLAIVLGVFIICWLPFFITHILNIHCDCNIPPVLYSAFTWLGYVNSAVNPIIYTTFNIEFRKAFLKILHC
Summary of the method: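 HEK293 cells stably expressing DRD2 were cultured 24 h at 37 C, then given Ro20-1724 (0.1 mM final) and compounds for 10 min at room temperature. NKH477 (200nM) was then added for 30 min. cAMP was read by HTRF.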

[13] = biological target: D(2) dopamine receptor (Homo sapiens) (UniProt P14416); experiment: Dopamine D2 receptor (DRD2) small molecule antagonists, cell-based qHTS assay (AID 1963595; active = well fitted inhibition curve with a large enough effect in the signal ratio in the repeat runs, with a control signal flat; the % refers to the signal ratio)
Summary of the method: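 Antagonist mode in DRD2-HEK293 cells: after compound addition with 0.1 mM Ro20-1724, cells received quinpirole (12 nM) and NKH477 (200 nM) for 30 min at room temperature; HTRF cAMP read after 1 h detection.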

[14] = biological target: KiSS-1 receptor (Homo sapiens) (UniProt Q969F8); experiment: Human kisspeptin (KISS1R) small molecule agonists, calcium flux assay in KISS1R-HEK293 cells (AID 1920064; active = well fitted curve in the direction sought with a large enough effect in the repeat runs; an effect the other way counts as inactive or inconclusive)
Sequence of KiSS-1 receptor (Homo sapiens) (Q969F8 whole entry, looked up): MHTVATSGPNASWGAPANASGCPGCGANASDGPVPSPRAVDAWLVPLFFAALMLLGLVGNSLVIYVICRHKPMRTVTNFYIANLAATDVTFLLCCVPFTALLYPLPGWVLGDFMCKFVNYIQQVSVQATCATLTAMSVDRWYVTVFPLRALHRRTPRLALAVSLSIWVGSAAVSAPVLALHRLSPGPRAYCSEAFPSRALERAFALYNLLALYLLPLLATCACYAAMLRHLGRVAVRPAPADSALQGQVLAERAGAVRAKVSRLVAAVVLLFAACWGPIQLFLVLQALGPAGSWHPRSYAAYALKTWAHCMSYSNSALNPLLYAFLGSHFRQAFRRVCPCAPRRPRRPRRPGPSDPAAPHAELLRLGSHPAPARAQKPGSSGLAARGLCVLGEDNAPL
Summary of the method: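 Measures KISS1R agonism through calcium-sensitive dye fluorescence in stably transfected HEK293 cells, read for 3 min after pin-tool compound delivery; 15-point titrations in triplicate.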

[15] = p53 small molecule agonists, cell-based qHTS assay with human liver microsomes: qHTS cell viability counter screen (AID 1963579); note: nearly all actives have a fitted effect of over 45% in size; note: potency is the fitted concentration of half-maximal effect
Summary of the method: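 After the 460/530 nm beta-lactamase read, CellTiter-Glo was added to the same wells and luminescence measured after 30 min at room temperature, giving viability of p53RE-bla cells treated 16 h with compounds plus microsomes and NADPH.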

[16] = biological target: 5-hydroxytryptamine receptor 2A (Homo sapiens) (UniProt P28223); experiment: 5-hydroxytryptamine receptor 2A (HTR2A) small molecule antagonists, cell-based qHTS assay (AID 1963586); note: nearly all actives have a fitted effect of over 45% in size
Summary of the method: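 Antagonist-mode intracellular calcium assay: DOI (4 nM) added after 5 min compound pre-incubation at room temperature to dye-loaded HTR2A-CHO cells. Fluorescence followed for 3 min, sampled every second.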

[17] = Nuclear factor erythroid 2-related factor 2/antioxidant responsive element (Nrf2/ARE) small molecule agonists: luciferase reporter gene qHTS assay in human keratinocytes (AID 1919969); note: nearly all actives have a fitted effect of over 35% in size; note: potency is the fitted concentration of half-maximal effect
[18] = p53 small molecule agonists, cell-based qHTS assay with human liver microsomes (AID 1963577);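 note: p53 response element beta-lactamase reporter cells with liver microsomes plus NADPH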
Summary of the method: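 Steps: plate p53RE-bla cells, incubate 5 h at 37 C; add compound in DMSO; add microsomes (0.5 mg/mL final) and NADPH (0.5 mg/mL final); incubate 16 h at 37 C; add LiveBLAzer, 2 h RT; read fluorescence.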

[19] = p53 small molecule agonists, cell-based qHTS assay with rat liver microsomes (AID 1963578)
Summary of the method: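 Metabolic activation is supplied by rat liver microsomes with NADPH (each 0.5 mg/mL final). p53RE-bla cells incubate with compound 16 h at 37 C; reporter activity is measured by LiveBLAzer fluorescence.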

[20] = p53 small molecule agonists, cell-based qHTS assay (AID 1963582; active = well fitted activation curve with a large enough effect in the signal ratio in the repeat runs, not every such curve was filed as active; the % refers to the signal ratio)
Summary of the method: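 Compounds are pin-transferred in DMSO onto p53RE-bla cells and incubated 16 h at 37 C. The B/G FRET beta-lactamase substrate is then applied for 2 h at RT and fluorescence recorded.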

Measured: Potency

O.O.O.O.O.O.O.O=S(=O)([O-])[O-].[Co+2]
inactive: [1] | [2] | [3] | [4] | [5] | [6] | [7] | [8] | [9] | [10] | [11] | [12] | [13]

O=[N+]([O-])C(Br)(CO)CO
inactive: [1] | [2] | [14] | [15] | [4] | [5] | [16] | [7] | [8] | [9] | [11]

[Cl-].[Cl-].[Cl-].[Yb+3]
inactive: [1] | [2] | [14] | [15] | [4] | [16] | [7] | [8] | [9] | [10] | [11] | [12] | [13]

CC(C)(C)c1cc(O)ccc1O
active: [17] 24.3 µM and 30.6 µM
inactive: [2] | [14] | [3] | [18] | [19] | [15] | [4] | [5] | [16] | [6] | [7] | [8] | [9] | [10] | [11] | [13]

CCC(C)(c1ccc(O)cc1)c1ccc(O)cc1
inactive: [17] | [2] | [14] | [3] | [18] | [19] | [15] | [4] | [5] | [16] | [6] | [7] | [8] | [9] | [10] | [11] | [12] | [13]

ClC1=C(Cl)[C@]2(Cl)[C@H]3[C@H]([C@H]4C=C[C@H]3C4)[C@@]1(Cl)C2(Cl)Cl
active: [17] 19.3 µM
inactive: [2] | [14] | [3] | [18] | [19] | [15] | [4] | [5] | [20] | [16] | [7] | [8] | [10] | [11] | [12] | [13]

CN1C(=O)[C@@H](NC(=O)c2cc3ccccc3[nH]2)N=C(c2ccccc2)c2ccccc21
inactive: [17] | [2] | [14] | [3] | [18] | [19] | [15] | [4] | [5] | [16] | [6] | [7] | [8] | [10] | [11] | [12] | [13]

CC(C)[C@@H](C(=O)O[C@@H](C#N)c1cccc(Oc2ccccc2)c1)c1ccc(Cl)cc1
inactive: [17] | [2] | [14] | [3] | [18] | [19] | [15] | [4] | [5] | [20] | [16] | [6] | [7] | [8] | [10] | [11] | [12] | [13]

CCCCOCN(C(=O)CCl)c1c(CC)cccc1CC
active: [17] 24.3 µM
inactive: [2] | [14] | [3] | [18] | [19] | [15] | [4] | [5] | [16] | [6] | [7] | [8] | [11] | [12]

Oc1cc(Cl)c(Cl)c(Cl)c1
inactive: [2] | [14] | [3] | [18] | [19] | [4] | [5] | [16] | [6] | [8] | [10] | [11] | [12] | [13]
active: [17] 65 µM

OC(c1ccc(Cl)cc1)(c1ccc(Cl)cc1)c1cccnc1
active: [7] 16.8 µM
inactive: [17] | [2] | [14] | [3] | [18] | [19] | [15] | [6] | [8] | [9] | [10] | [11] | [12] | [13]

C[C@H]1O[C@@H](O[C@H]2[C@@H](O)C[C@H](O[C@H]3[C@@H](O)C[C@H](O[C@H]4CC[C@@]5(C)[C@H](CC[C@@H]6[C@@H]5CC[C@]5(C)[C@@H](C7=CC(=O)OC7)CC[C@]65O)C4)O[C@@H]3C)O[C@@H]2C)C[C@H](O)[C@@H]1O
inactive: [2] | [14] | [3] | [18] | [19] | [11] | [12] | [13]
46.1 nM (active) and inactive: [15]
active: [17] 61.5 nM and 119 nM | [4] 73 nM | [5] 81.9 nM and 79.3 nM
